Screening data: PubChem BioAssay, Buhrlage Lab, Dana-Farber Cancer Institute and Novartis Institutes for BioMedical Research (Cambridge, Mass)
Compounds with a hit are over-represented: about 11% of the library has one in this group of screens.
USP30 block = human USP30 deubiquitinase inhibition; Q70CQ3; purified USP30, Ub-rhodamine cleavage fluorescence; inhibition, % at 25 µM; hit rate 5.3% among 47,000
USP17 inh = human USP17-like deubiquitinase inhibition; A8MUK1; purified USP17, Ub-rhodamine cleavage fluorescence, 3 h; inhibition, % at 50 µM; hit rate 6.5% among 47,000
Target sequence (A8MUK1 whole entry, looked up): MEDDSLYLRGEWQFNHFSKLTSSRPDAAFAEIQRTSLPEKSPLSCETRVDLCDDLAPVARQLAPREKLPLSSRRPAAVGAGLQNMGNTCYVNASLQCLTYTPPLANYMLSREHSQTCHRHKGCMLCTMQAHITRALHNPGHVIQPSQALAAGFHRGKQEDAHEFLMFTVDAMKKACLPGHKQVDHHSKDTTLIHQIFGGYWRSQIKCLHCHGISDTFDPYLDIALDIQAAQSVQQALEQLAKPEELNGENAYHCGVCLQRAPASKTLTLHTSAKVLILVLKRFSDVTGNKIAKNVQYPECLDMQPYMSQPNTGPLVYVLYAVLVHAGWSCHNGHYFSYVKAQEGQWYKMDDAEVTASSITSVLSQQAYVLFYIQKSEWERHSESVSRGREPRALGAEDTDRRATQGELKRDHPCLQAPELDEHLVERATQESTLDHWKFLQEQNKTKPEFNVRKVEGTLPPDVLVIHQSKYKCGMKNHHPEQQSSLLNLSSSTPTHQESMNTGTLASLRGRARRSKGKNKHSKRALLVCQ
OTUD3 inh = inhibitors of human OTUD3 deubiquitinase; hit rate 0.7% among 47,000; inhibition, % at 25 µM; purified OTUD3, Ub-rhodamine fluorescence, 2 h
USP28 block = blocks human USP28 ubiquitin-rhodamine cleavage. purified USP28, Ub-rhodamine cleavage fluorescence, 30 min. inhibition, % at 25 µM. hit rate 3% among 47,000
Hits are given with their value; – = inactive; · = no result given. No stated cut-off is given here; in the data, active means inhibition above about 30%; inactive means the rest.

SMILES	USP30 block	USP17 inh	OTUD3 inh	USP28 block
CCC(=O)Nc1cccnc1-c1ccc(C(=O)Nc2ccc(F)cc2)cc1	–	–	–	–
O=C1C(O)=C(c2ccccc2)C2CCCN12 (stereo not drawn)	31.8	–	–	–
COc1ccc(-c2cn(-c3ccc(C)cc3)c(=O)n2CC(=O)Nc2cccc(F)c2)cc1	–	–	–	–
Cc1cc(Nc2ccc(C(=O)NCc3ccco3)cc2)n2nc(-c3cccnc3)nc2n1	30	75	–	–
Cn1c(=O)n(Cc2ccccc2C(F)(F)F)c2cncnc21	–	–	–	–
CC(C)CCN1C(=O)C2C(C(=O)Nc3ccc(Oc4ccccc4)cc3)C3C=CC2(O3)C1C(=O)NC1CCCCC1 (stereo not drawn)	63	·	30	–
O=S(=O)(c1cccc2cccnc12)N1CCN(c2ccc(F)cc2)CC1	30	–	–	–
CC1CCC(NC(=O)C2CCCN2S(=O)(=O)c2ccc3nc(-c4ccccc4)[nH]c3c2)CC1 (stereo not drawn)	–	34.1	–	–
O=c1cc(-c2ccncc2)nc(N2CCCC2)n1Cc1ccccc1F	–	–	–	–
Cc1ccc(-c2nc3c(c(SCC(=O)c4ccccc4)n2)COC(C)(C)C3)cc1	–	–	–	–
CCOC(=O)N1CCc2c(sc3c2c(=O)n(-c2ccc(CC)cc2)c(=O)n3CC(=O)N2CCCCC2C)C1 (stereo not drawn)	–	–	–	–
Cc1ccc(NC(=O)Cn2cncc(-c3nc(-c4ccccc4)cs3)c2=O)cc1F	–	–	–	–
CCS(=O)(=O)N1CCCc2cc(C(=O)Nc3ccccc3OC)ccc21	–	–	–	–
Cc1ccccc1Cn1c(=O)n(Cc2ccco2)c(=O)c2ccccc21	–	–	–	–
COc1ccc2c(c1)CCc1c-2n[nH]c1-c1nc(-c2ccccn2)no1	–	33	–	–
CCOc1ccccc1NC(=O)C(=O)c1cn(CC(=O)N2CCCCC2)c2ccccc12	39.8	–	–	–
COc1ccc(-c2cncc(-c3cc(NC4CC4)nc(C)n3)c2)cc1	–	–	–	–
CNc1cccc(C2CN(C(=O)c3n[nH]c4c3CCC4)CCO2)n1 (stereo not drawn)	–	–	–	–
c1cncc(CN2CCC[C@H]2c2nc(-c3ccc(-n4ccnc4)nc3)no2)c1	–	41.0	–	–
O=C(CSc1ccc2nnc(-c3cccc(F)c3)n2n1)c1ccccc1	–	30	–	–
c1ccc2c(c1)CCN(c1ncnc3sc4c(c13)CCCC4)C2	–	–	–	–
O=C(NCC1CC1)C1CCCN(c2ccc(-c3ccccc3)nn2)C1 (stereo not drawn)	–	–	30	–
CCc1noc(-c2c(C)[nH]c(C)c2S(=O)(=O)NCc2ccco2)n1	–	–	–	–
Clc1cncc(Oc2nc(-c3cccnc3)nc3ccccc23)c1	–	63	–	–
Cc1c(Cc2ccccc2)sc(NC(=O)c2ccc(Cl)cc2)c1C(N)=O	–	32.5	–	–
SMILES	USP30 block	USP17 inh	OTUD3 inh	USP28 block
COC[C@H]1CCCN1C(=O)CC[C@H]1CNC(=O)[C@@H]2[C@@H](CCN2C2CCOCC2)N1C	–	–	–	31
CC(=O)Nc1cccc(C(=O)Nc2ccc(Cn3cncn3)cc2)c1	–	–	–	–
c1ccc(CSc2ccc3nnc(-c4ccncc4)n3n2)nc1	–	–	–	–
COc1ccc2cc(CN(C(=O)Nc3ccccc3)C3CCCCC3)c(=O)[nH]c2c1	–	–	–	–
CCn1c(CNc2ccc(Cl)cc2)nnc1SCC(=O)Nc1ccccc1	–	–	–	64
CCc1nc2c(NC(=O)NC3CCCCC3)cccn2n1	–	–	–	–
CC(=O)Nc1c(-c2ccc(C)cc2)c(C)nn1-c1ccc(C(=O)Nc2cccc(C#N)c2)cc1	–	49	–	–
O=C(Cn1c(=O)c2c(ncn2C2CCCC2)n(Cc2ccccc2)c1=O)NCCc1ccc(F)cc1	–	–	–	–
COC(=O)c1ccccc1NC(=O)CSc1nc(C)nc2c1oc1ccccc12	–	45.3	–	–
CCCCN1C(=O)C2C(C(=O)Nc3ccc(Oc4ccccc4)cc3)C3C=CC2(O3)C1C(=O)NC1CCCCC1 (stereo not drawn)	–	–	–	–
O=C(Nc1ccc(F)cc1F)C1CC(=O)N(Cc2ccccc2)C1 (stereo not drawn)	–	–	–	–
COc1ccc(-c2nnc(SCC(=O)Nc3ccc(C)cc3)n2C2CCCCC2)cc1OC	48	34	–	–
NS(=O)(=O)c1cc(C(=O)OCC(=O)Nc2ccc(N3CCOCC3)cc2)ccc1Cl	–	34	–	–
O=C(NCc1ccccc1Cl)c1ccc(-c2ccc(N3CCCC3)nn2)cc1	–	42	–	–
COc1ccc(C2C3=C(CC(c4ccco4)CC3=O)Nc3ccccc3N2C(C)=O)cc1 (stereo not drawn)	–	38	–	–
NC(N)=NCCC(=O)N1CCn2nc(-c3ccc4ccccc4c3)cc2C1	40.1	–	–	44.5
O=C(COc1ccc(F)cc1)NC(c1ccc(F)cc1)c1nnc(-c2ccccc2)o1 (stereo not drawn)	–	–	–	–
N#Cc1cccc(NC(=O)/C=C/c2cccc3ccccc23)c1	–	35	–	–
Cc1nc2n(n1)CCN(C(=O)c1ccc(Cc3c(C)noc3C)o1)C2	–	–	–	–
CS(=O)(=O)N1CCCc2cc(C(=O)Nc3ccc(Oc4ccccc4)cc3)ccc21	–	–	–	54
COc1ccc(NC(=O)c2sc3nc(-c4cccc([N+](=O)[O-])c4)cn3c2C)cc1OC	–	44	–	–
Cc1cc(C(=O)NC2(O)C(=O)c3ccccc3C2=O)n(C)n1	36	94	–	–
Cc1ccccc1N1CC(c2nnc(NC(=O)CCCc3ccccc3)s2)CC1=O (stereo not drawn)	–	–	–	–
COc1ccc(CNC(=O)Cn2c(=O)c3c(ncn3C3CCCC3)n(Cc3ccccc3)c2=O)cc1	–	43	–	–
Cc1ccccc1CS(=O)(=O)c1cn(CC(=O)N2CCCCC2)c2ccccc12	–	–	–	–
SMILES	USP30 block	USP17 inh	OTUD3 inh	USP28 block
Cc1cc(Nc2cccc(C(=O)Nc3ccccc3C)c2)n2nc(-c3cccnc3)nc2n1	46	–	–	–
O=C1C(=NCc2ccccc2)N[C@@H]2[C@@H](O)[C@@H](O)[C@H](O)[C@@H](CO)N12	–	–	–	–
CC(OC(=O)c1c2c(nc3ccccc13)CCC(C(C)(C)C)C2)C(=O)Nc1cccc([N+](=O)[O-])c1 (stereo not drawn)	–	–	–	–
O=C(NC1CCCC1)c1ccc(SCCN2CCCCC2)nc1	–	–	–	–
CCn1ccc(C(=O)N2CC(c3nc(C)no3)C3(CCOCC3)C2)n1 (stereo not drawn)	–	–	–	–
COc1ccc(C(=O)CC(=O)C(=O)Nc2cc(C)ccc2OC)cc1	–	–	–	–
COc1ccc(N=c2oc3ccccc3cc2C(=O)Nc2ccncc2)cc1OC	–	–	–	–
Cn1cc(CN2CCc3nc(-c4ccccn4)[nH]c(=O)c3C2)cn1	–	–	–	–
O=C(c1ccncc1)N1CCCC(c2nc(-c3ccccn3)ncc2-c2ccncc2)C1 (stereo not drawn)	–	–	–	–
CN1CCN(S(=O)(=O)c2cc(-c3nnc(C4CCCC4)o3)co2)CC1	–	–	–	–
CCOc1ccc2[nH]c(=O)c(CN(C(=O)c3cccs3)C3CCCC3)cc2c1	–	66	–	–
COc1ccc(CCNC(=O)c2cn(-c3ccc(F)cc3)nn2)cc1OC	61.5	34.2	–	–
CCOc1ccc2nc(NCCc3ccc(Cl)cc3Cl)sc2c1	–	–	–	44
NS(=O)(=O)c1ccc(NC(=O)c2sccc2Oc2ccc(F)cc2[N+](=O)[O-])cc1	61	55	–	32
Cc1cc2c(cc1S(=O)(=O)CCC(=O)NCc1ccc3c(c1)OCO3)OCC(=O)N2	–	–	–	–
CCOC(=O)Cc1c(C(=O)OCC)c(C)cn1C	–	–	–	–
